Bioassay records as filed in PubChem.
Giardia FBPA inh-1: qHTS Assay for Inhibitors of Fructose-1,6-bisphosphate Aldolase from Giardia Lamblia | A8B2U2 | Potency, µM (top dose mostly 59.6 µM), for inactives: top-dose activity, negative = inhibition, most hits filed as inhibitors | hit rate 0.71% among 290,000 | purified Giardia FBPA | AID 2451, 2010; also: nearly all actives have a fitted effect of over 55% in size
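Giardia FBPA (40 nM reagent) was preincubated 10 min at RT with compound (up to 57.5 uM final), then substrate plus GAPDH/TPI/NAD/arsenate coupling system with diaphorase/resazurin was added; resorufin fluorescence (525/598 nm) was read after 20 min.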
AmpC detergent: qHTS Inhibitors of AmpC Beta-Lactamase (assay with detergent) | AmpC hydrolysis of nitrocefin, absorbance 480 nm, 0.01% Triton | Potency, µM (titrated, usually from 114 µM), without a hit: at the top dose activity change, negative = inhibition, usual class: inhibitors | P00811 | hit rate 0.041% among 370,000;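 also: 0% = no-compound wells and -100% = no-enzyme wells; nearly all actives have a fitted effect of over 25% in size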
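20 mM phosphate pH 7.0 + 0.01% (detergent screen) or 0.0001% Triton X-100; 5.3 nM AmpC reagent; cpd preinc 15 min RT; nitrocefin (800 uM stock) to start; A480 q20 s × 4 min; Activity was normalised to no-enzyme and no-compound control wells.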
AmpC no deterg: qHTS Inhibitors of AmpC Beta-Lactamase (assay without detergent); P00811; AmpC nitrocefin hydrolysis, absorbance 480 nm, 0.0001% Triton; Potency, µM (titrated, usually from 57.1 µM), for the others: at the highest dose activity change, negative = inhibition, actives largely listed as inhibitors; hit rate 0.52% among 330,000; AID 485341, 2010;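 also: plate controls were no compound for no effect and no enzyme for full effect; nearly all actives have a fitted effect of over 20% in size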
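20 mM phosphate pH 7.0 + 0.01% (detergent screen) or 0.0001% Triton X-100; 5.3 nM AmpC reagent; cpd preinc 15 min RT; nitrocefin (800 uM stock) to start; A480 q20 s × 4 min; Activity was normalised to no-enzyme and no-compound control wells.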
AMA1 RON2 block: qHTS for Inhibitors of AMA1-RON; Towards Development of Antimalarial Drug Lead: Primary Screen; Plasmodium falciparum AMA1 (3D7) - RON2 peptide interaction; AlphaScreen AMA1-biotinylated RON2 peptide binding; Potency, µM (titrated, usually from 58.2 µM), without a hit: top-dose activity change, negative = inhibition, most hits filed as inhibitors; hit rate 0.2% among 360,000; AID 720542, 2013;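 also: 0% = vehicle wells and -100% = peptide control; nearly all actives have a fitted effect of over 45% in size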
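AMA1 (3D7) with his tag at 25 nM final met compounds first, then biotinylated RON2 peptide at 25 nM; detection used donor plus acceptor beads, 10 µg/mL apiece, read by AlphaScreen after 30 min at room temperature.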
LmPK inh: qHTS Assay for Inhibitors of Leishmania Mexicana Pyruvate Kinase (LmPK) | Q27686 | purified LmPK, Kinase-Glo ATP luminescence, 1 h | Potency, µM (series often up to 57.5 µM), inactives show at the highest dose activity change, negative = inhibition, actives largely listed as inhibitors | hit rate 0.37% among 290,000
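qHTS format; LmPK 0.1 nM; substrates PEP 0.5 mM and ADP 0.1 mM. One-hour room-temperature incubation, then coupled luciferase luminescence; 0.5 nM enzyme wells mark activation.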
Giardia growth: qHTS Assay for Inhibitors of Fructose-1,6-bisphosphate Aldolase from Giardia Lamblia: Giardia lamblia growth inhibition; shares compounds with Giardia FBPA inh-1; Giardia lamblia trophozoite growth inhibition; Potency, µM (top dose mostly 57.5 µM), for inactives: top-dose activity change, negative = inhibition, hits mostly inhibitors; hit rate 5% among 1,500; AID 2785, 2010;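 also: trophozoites exposed to compound for 48 h at 37 °C; nearly all actives have a fitted effect of over 70% in size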
Mammalian tox: qHTS Assay for Inhibitors of Fructose-1,6-bisphosphate Aldolase from Giardia Lamblia: Mammalian cellular toxicity. shares compounds with Giardia FBPA inh-1. mammalian cell viability counter-screen, qHTS. Potency, µM (top dose mostly 57.5 µM), inactives show top-dose viability change, negative = toxicity, hits mostly inhibitors. hit rate 4% among 1,500. AID 2786, 2010;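 also: Chinese hamster ovary cells used as mammalian cytotoxicity surrogate; viability measured as cellular ATP by luminescence; compound exposure lasted 48 h before reading; nearly all actives have a fitted effect of over 60% in size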
Giardia FBPA inh-2: qHTS Assay for Inhibitors of Fructose-1,6-bisphosphate Aldolase from Giardia Lamblia: Primary screen confirmation | purified Giardia aldolase enzyme activity, qHTS | hit rate 5% among 1,500 | AID 2787, 2010 | Potency, µM (top dose mostly 57.5 µM), without a hit: at the highest dose activity change, negative = inhibition, hits mostly inhibitors | shares compounds with Giardia FBPA inh-1; also: nearly all actives have a fitted effect of over 45% in size
Rabbit aldolase: qHTS Assay for Inhibitors of Fructose-1,6-bisphosphate Aldolase from Giardia Lamblia: Rabbit FBPA Selectivity | shares compounds with Giardia FBPA inh-1 | Rabbit muscle FBPA enzyme inhibition, selectivity counter-screen | Potency, µM (highest dose often 57.5 µM), inactives show at the highest dose activity, negative = inhibition, most hits filed as inhibitors | hit rate 4% among 1,500 | AID 2794, 2010; also: nearly all actives have a fitted effect of over 60% in size
Target sequence (P00883 whole entry, looked up): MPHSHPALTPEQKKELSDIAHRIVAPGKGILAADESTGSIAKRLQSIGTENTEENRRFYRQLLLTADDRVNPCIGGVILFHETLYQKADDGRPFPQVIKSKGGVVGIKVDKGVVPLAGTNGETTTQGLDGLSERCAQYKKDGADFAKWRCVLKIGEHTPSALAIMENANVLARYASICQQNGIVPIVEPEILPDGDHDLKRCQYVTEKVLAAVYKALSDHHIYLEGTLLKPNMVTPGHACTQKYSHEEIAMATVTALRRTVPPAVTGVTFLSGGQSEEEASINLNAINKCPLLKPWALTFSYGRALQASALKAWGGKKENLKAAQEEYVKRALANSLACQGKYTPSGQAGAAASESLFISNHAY
GAPDH coupling: qHTS Assay for Inhibitors of Fructose-1,6-bisphosphate Aldolase from Giardia Lamblia: Coupling assay counterscreen confirmation; Potency, µM (top dose mostly 57.5 µM), for the others: at the highest dose activity change, negative = inhibition, most hits filed as inhibitors; GAPDH coupling enzyme counterscreen, biochemical, qHTS; hit rate 6% among 1,500; shares compounds with Giardia FBPA inh-1; also: nearly all actives have a fitted effect of over 55% in size
An asterisk follows results filed as active; [ ] = dose if it differs, or a comment. The list is not random: actives were taken first. Their share in the collection is about 1.3%. Calls follow the shape of the dose curve; as a rule, active = well fitted curve in the direction sought with a large enough effect; inconclusive = small, poorly fitted or top-dose-only effect, or another doubt; inactive = no such curve, though single readings can be large; an effect the other way counts as inactive or inconclusive. Unless noted, % is scaled to controls: 0 for no effect and ±100 for the full control effect; potency is read from the fitted curve at half-maximal effect.

Screening Cc1ccc(S(=O)(=O)Nc2cc3c(cc2Cl)n(C)c(=O)c(=O)n3C)cc1 returned AmpC detergent 3.1%.
Screening O=C(NNC(=O)c1cnccn1)c1ccc(Cl)cc1 returned Giardia FBPA inh-1 12.6µM*, AmpC detergent 4.1%, AmpC no deterg 0.0%, AMA1 RON2 block 74.5%, LmPK inh 2.2%, Giardia growth -5.4%[10.4 µM], Mammalian tox -3.8%, Giardia FBPA inh-2 -5.0%, Rabbit aldolase 4.8% and GAPDH coupling 3.1%.
CCC12CCC3c4ccc(O)cc4CCC3C1CC(O)C2O (configuration not stated) was read as AMA1 RON2 block 2.3%.
Screening C/C(=N\NC(=O)c1ccc(NS(=O)(=O)c2cccs2)cc1)c1ccc(Cl)cc1 returned Giardia FBPA inh-1 4.5%, AmpC detergent inconclusive, AmpC no deterg inconclusive, AMA1 RON2 block 12.5% and LmPK inh -0.6%.
Screening O=C(NNC(=O)c1ccccc1[N+](=O)[O-])c1cnccn1 returned Giardia FBPA inh-1 19.9µM*, AmpC detergent 4.5%, AmpC no deterg -11.1%, AMA1 RON2 block 82.6%, LmPK inh 3.2%, Giardia growth inconclusive, Mammalian tox -12.9%, Giardia FBPA inh-2 2.3%, Rabbit aldolase 1.4% and GAPDH coupling -4.5%.
CC(=O)OCc1cnc(C)c2oc(=O)c(C(=O)Nc3ccc(F)cc3C)cc12 was read as AmpC detergent -2.2%.
Screening CCc1nnc(SC(CC)C(=O)Nc2ccc(OC)c(Cl)c2)c2cc3occc3n12 (configuration not stated) returned AmpC detergent 2.9%.
For NC(=NCc1ccc2c(c1)OCO2)NC(=O)c1ccccc1 the results were Giardia FBPA inh-1 1.41µM*, AmpC detergent 0.4%, AmpC no deterg -31.1%, AMA1 RON2 block -28.2%, LmPK inh -3.4%, Giardia growth 12.7%[38.3 µM], Mammalian tox -4.3%, Giardia FBPA inh-2 -6.6%, Rabbit aldolase -0.1% and GAPDH coupling 6.9%.
